Compound activity (PubChem BioAssay)
Hits are enriched below; roughly 12% of the tested compounds scored in any of these assays.
FMDV antiviral: High Throughput Screening for Foot and Mouth Disease Virus Antivirals. FMDV antiviral cell-based qHTS. actives 1.2% (n = 410,000). Potency, µM (titrated, usually from 57.9 µM), hits mostly inhibitors. AID 1159524, 2015; calls by dose curve; tested in HEK293T cells; further: read-out not given here; nearly all actives have a fitted effect of over 45% in size
CHX counter: Cycloheximide Counterscreen for Small Molecule Inhibitors of Shiga Toxin; cell reporter, cycloheximide protein synthesis inhibition counterscreen; max response, %; actives 12% (n = 300,000); in the data active means max response mostly above about 13%, no sharp cut-off; inactive means mostly below about 14%; further: read at 38.3 µM for the half of the compounds with a filed dose
Shiga inhibitor: A qHTS for Small Molecule Inhibitors of Shiga Toxin | Vero cells, Shiga toxin protein synthesis inhibition reporter | inhibition, % at 38.7 µM | actives 9.2% (n = 290,000); in the data active means inhibition mostly above about 28%, no sharp cut-off; inactive means mostly below about 43%
Sm TGR inh: qHTS Assay for the Inhibitors of Schistosoma Mansoni Peroxiredoxins; purified TGR, DTNB reduction, TNB absorbance 405 nm; actives 3% (n = 360,000); Schistosoma mansoni thioredoxin glutathione reductase (TGR), Q962Y6; Potency, µM (doses to about 114 µM), hits mostly inhibitors; active means well fitted inhibition curve with a large enough effect; inconclusive means small, poorly fitted or top-dose-only effect; inactive means no such curve, though single readings can be large or run the other way; further: nearly all actives have a fitted effect of over 60% in size
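First, TGR (20 nM dispensed) and NADPH were mixed with compound. Second, a 15 min room-temperature incubation followed. Third, further NADPH and then DTNB were added to start the reaction. Finally, TNB absorbance was monitored kinetically.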
Hits are given with their value.

How did Cc1ccc(CNC(=O)CC(C)S(=O)(=O)c2ccc3c(c2)NC(=O)CS3)o1 (stereo not given) do in these assays?
FMDV antiviral: inactive; CHX counter: inactive; Shiga inhibitor: inactive; Sm TGR inh: 14.1µM

Results for O=C(/C=C/c1ccc[nH]1)c1ccc(F)cc1 ?
FMDV antiviral: inactive; CHX counter: 32; Shiga inhibitor: 72

Results for COc1ccc(CNC(=O)COC(=O)c2n[nH]c3ccccc23)cc1 ?
FMDV antiviral: inconclusive; CHX counter: inactive; Shiga inhibitor: inactive; Sm TGR inh: inactive

Results for CNC(=O)[C@@]1(Cc2ccccc2)C=C[C@@H](C)N1C(=O)OC ?
FMDV antiviral: inactive

How did Cc1ccc(Cl)cc1N1CCN(C(=O)C2CCN(c3nnc(-n4cccc4)s3)CC2)CC1 do in these assays?
FMDV antiviral: inconclusive; CHX counter: inactive; Shiga inhibitor: inactive; Sm TGR inh: inactive

Results for Cc1c(NC2=C(Cl)C(=O)N(c3ccccc3Cl)C2=O)c(=O)n(-c2ccccc2)n1C ?
FMDV antiviral: inactive; CHX counter: inactive; Shiga inhibitor: inactive; Sm TGR inh: 39.8µM

What do the screens show for `COc1ccc(-c2csc(NC3OC(=O)c4c3ccc(OC)c4OC)n2)cc1OC` (stereo not given)?
FMDV antiviral: inconclusive; CHX counter: 11.6; Shiga inhibitor: inactive; Sm TGR inh: inactive

What do the screens show for `COc1ccc(CC(=O)Nc2cc3oc4ccccc4c3cc2OC)cc1`?
FMDV antiviral: inactive; CHX counter: 63; Shiga inhibitor: 111; Sm TGR inh: inactive

Results for COc1ccccc1N1CCN(C(=O)Cn2ncc3ccsc3c2=O)CC1 ?
FMDV antiviral: inactive; Sm TGR inh: inactive

Results for CN(C)c1ccc(N2C(=NC(=O)C3CCCO3)SC3CS(=O)(=O)CC32)cc1 (stereo not given) ?
FMDV antiviral: inactive; CHX counter: 38; Shiga inhibitor: inactive; Sm TGR inh: inactive

How did Cc1ccc(C(=O)NCc2ccccc2)cc1NC(=O)c1nsc2ccccc12 do in these assays?
FMDV antiviral: inactive; Sm TGR inh: inactive

What do the screens show for `CCN(CC)c1ccc(CNc2ccc3c(c2)ncn3C(C)(C)C)cc1`?
FMDV antiviral: inactive; CHX counter: inactive; Shiga inhibitor: inactive; Sm TGR inh: inconclusive

How did CSc1cccc(NC(=O)CSc2nc3ccccc3o2)c1 do in these assays?
CHX counter: 40; Shiga inhibitor: 63; Sm TGR inh: inactive

Results for O=C(NCCc1ccc(C(F)(F)F)cc1)C1COc2ccccc2O1 (stereo not given) ?
FMDV antiviral: inactive; CHX counter: 42; Shiga inhibitor: 112; Sm TGR inh: inactive

What do the screens show for `Cc1ccc(NC(=S)N/N=C2/CCCCc3ccccc32)cc1`?
FMDV antiviral: inactive; CHX counter: 17; Shiga inhibitor: inactive; Sm TGR inh: inactive

How did Clc1ccccc1OCc1nn2c(-c3ccncc3)nnc2s1 do in these assays?
CHX counter: inactive; Shiga inhibitor: inactive; Sm TGR inh: inactive

Results for NC(N)=Nc1nc(CCN2C(=O)c3ccccc3C2=O)cs1 ?
FMDV antiviral: inactive; CHX counter: inactive; Shiga inhibitor: inactive; Sm TGR inh: inactive

What do the screens show for `CC(=O)c1ccc(NC(=O)Nc2ccc3c(c2)nc(C)n3C)cc1`?
FMDV antiviral: inactive; CHX counter: 34.1; Shiga inhibitor: 80.9; Sm TGR inh: inactive

What do the screens show for `CC(=O)Nc1ccc(C(=O)OCCCOC(=O)c2ccc(NC(C)=O)cc2)cc1`?
FMDV antiviral: inactive; CHX counter: inactive; Shiga inhibitor: inactive; Sm TGR inh: inactive

What do the screens show for `Cn1nnnc1Sc1ncnc2scc(-c3ccc[nH]3)c12`?
FMDV antiviral: inconclusive; Sm TGR inh: 11.2µM

Results for O=C1C=CC(=O)N1CCNc1ncc(C(F)(F)F)cc1Cl ?
FMDV antiviral: 32µM; CHX counter: inactive; Shiga inhibitor: inactive; Sm TGR inh: 0.4µM

Results for COc1ccc(OC)c(NC(=O)c2cc3sccc3n2C)c1 ?
FMDV antiviral: inactive; CHX counter: inactive; Shiga inhibitor: inactive; Sm TGR inh: inactive

How did CC(=O)Oc1ccc(C2OC(=O)c3ccccc3N2C(C)=O)cc1 (stereo not given) do in these assays?
FMDV antiviral: inactive; CHX counter: inactive; Shiga inhibitor: inactive; Sm TGR inh: inactive

What do the screens show for `CCn1c(SCc2ccc(C(=O)Nc3cc(C)cc(C)c3)cc2)nnc1-c1ccncc1`?
FMDV antiviral: 18µM; CHX counter: inactive; Shiga inhibitor: inactive; Sm TGR inh: inactive

What do the screens show for `CC(=O)Nc1nc2c(C)cc(NC(=O)C3CCCCC3)cc2s1`?
FMDV antiviral: inactive; CHX counter: 32; Shiga inhibitor: 74; Sm TGR inh: inactive

How did CCOC(=O)c1cc(OC(=O)c2ccc(OC)c(OC)c2)n(-c2ccccc2)n1 do in these assays?
FMDV antiviral: inactive; Sm TGR inh: inactive

What do the screens show for `COc1ccccc1NC(=O)c1cccc(N2C(=O)C3C4C=CC(C4)C3C2=O)c1` (stereo not given)?
FMDV antiviral: inactive; CHX counter: inactive; Shiga inhibitor: inactive; Sm TGR inh: inactive
